The source of these data is PubChem BioAssay AID1446 (The Scripps Research Institute Molecular Screening Center, 2008).

Broadly, the inhibition is the drop in the measured response relative to a control, in per cent.

Hit rate of the full screen: of about 220,000 compounds, about 2,400 (1.1%) were called active.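 The calls were made as follows: active = inhibition above the campaign mean plus 3 SD over all tested compounds (cut at about 24% in these data); inactive = the rest.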 For the sample, actives were picked, then their nearest neighbours and some compounds at random.

The nature of the assay: reduced viability of JAK2V617F-dependent Ba/F3 cells, primary screen, JAK2V617F inhibitor project, cell-based, Ba/F3 EpoR-JAK2V617F, luminescence (AID 1446).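 Also: cytokine-independent growth of Ba/F3 cells driven by EpoR plus mutant JAK2; 0% = DMSO-treated cells and 100% = JAK inhibitor I control.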 The note with it: ATP luminescence, at 5.6 µM, active compounds read high.
Turning to `c1ccc2c(c1)CSc1sccc1C2=C1CCNCC1`, the inhibition is 45.9% (active).
For `CCCOC(=O)c1[nH]c2c(c1C)C(=O)CC(c1cccs1)C2` (stereo unspecified), the inhibition was 74.3% (active).
The figure for `CC(=O)NC(Cc1ccc(F)c(F)c1)C(=O)NC1CCN(c2nnnn2-c2ccccc2)CC1` (stereo unspecified) is 1.68% (inactive).
The value for `Cc1cc([N+](=O)[O-])ccc1NC(=O)c1ccc(NC(=O)C(C)C)cc1` was 0.7% (inactive).
In the case of `Nc1ncc(-c2cc3ccccc3oc2=O)s1`, the inhibition was 6.85% (inactive).
In the case of `O=C(CNc1ccc(F)cc1F)NC(=O)NCc1ccco1`, the inhibition was 4.79% (inactive).
In the case of `C[C@H](NC(=O)c1ccccc1Cl)C(=O)OCCOc1cccc(Cl)c1`, the inhibition was -3.18% (inactive).
As to `COc1ccc(C(=O)Nc2ccc(N3CCC(C)CC3)cc2)cc1Br`, the inhibition was 1.71% (inactive).
With `COc1ccc(CC(=O)NCc2nnc(SCC(=O)Nc3nccs3)n2C)cc1`, the inhibition is -0.03% (inactive).
For the compound `CCOC(=O)C1CCN(C(=O)/C=C/c2cc(OC)c(OC)c(OC)c2)CC1`, the inhibition was -2.65% (inactive).
The value for `C[C@@H]1C[C@@H]2O[C@H]2/C=C\C=C\C(=O)Cc2c(Cl)c(O)cc(O)c2C(=O)O1` was 96.8% (active); that for `CSc1ccc(CN2C(=O)NC3(CCCCCC3)C2=O)cc1` was -4.13% (inactive); that for `CC(C)[C@@H]1NC(=O)c2cc([N+](=O)[O-])cc(I)c2NCCC[C@@H](C(=O)NC(CC(=O)O)C(N)=O)NC(=O)[C@H](CO)NC1=O` (stereo partly specified) was 1.14% (inactive).
For the compound `Cc1ccc(NC(=O)CN(C)Cc2ccc(F)cc2)c([N+](=O)[O-])c1`, the inhibition was -2.86% (inactive).
The value for `Cc1oc2c(c1C(=O)N1CCOCC1)C(=O)c1ccccc1C2=O` was 3.99% (inactive); that for `Cc1ccc(S(=O)(=O)N2CCOCC2)cc1C(=O)OC1CCCCC1=O` (stereo unspecified) was 0.06% (inactive); that for `Cc1[nH]n(C)c(=O)c1N=Nc1ccc(S(C)(=O)=O)cc1` was 1.06% (inactive).
The value for `Cc1cc(C)nc(SCC(=O)N(C)C)n1` was -5.1% (inactive); that for `CCOc1cc(C(=O)N2CCc3cc(OC)c(OC)cc3C2)ccc1OC(F)F` was 82.7% (active).
The value for `COc1ccccc1N1CCN(CCCCOc2ccc(F)cc2)CC1` was -1.67% (inactive).
Take `Nc1nc(NC(=O)/C=C/c2ccc(F)cc2)nn1-c1ccccc1`: the inhibition was 1.73% (inactive).
The figure for `COc1ccc(NS(=O)(=O)c2ccc(Oc3c(C#N)cccc3C#N)cc2)cc1` is 40.8% (active); for `Cc1coc(C)c1C(=O)CC1(O)C(=O)N(C)c2ccc(Cl)cc21` (stereo unspecified) it is 2.68% (inactive); for `CSc1nnc(-c2ccc(C(F)(F)F)cn2)o1` it is -4.69% (inactive).
The value for `CSc1nc(N(C)NC(=O)c2cccc(C)c2)c2ccccc2n1` was 93.6% (active).
For `COc1ccc(Cl)cc1C(=O)NCC#N`, the inhibition was -0.27% (inactive).
`COC(=O)Cc1ccc(N(Cc2ccccc2F)S(=O)(=O)c2ccc(Br)cc2)cc1`: the inhibition was -1.26% (inactive).
As to `CCOc1ccc(S(=O)(=O)Nc2ccc(S(=O)(=O)Nc3cc(OC)ccc3OC)cc2)cc1`, the inhibition was 3.6% (inactive).
For `CCCc1nc2ccccc2c(=O)n1/N=C/c1ccc(O)c(O)c1`, the inhibition was 26.5% (active).
The figure for `CC(=O)NC(=S)Nc1ccc(NC(=S)NC(=O)c2ccc([N+](=O)[O-])cc2)cc1` is -4.8% (inactive); for `CN1/C(=C\C(=O)c2cccnc2Cl)C(C)(C)c2ccccc21` it is 2.48% (inactive).
The value for `O=C(Nc1ccccc1-c1ccccc1)c1cccs1` was 6.54% (inactive).
The value for `CCc1nnc(NC(=O)CSc2nnnn2-c2cccc(C(C)=O)c2)s1` was -3.92% (inactive).
For `Cc1ccc(OCC(=O)N/N=C/c2ccncc2)cc1`, the inhibition is -1.35% (inactive).
With `CCCCCCCCn1c2c(c(=N)c3c1CCC3)CCCC2`, the inhibition is 101% (active).
Regarding `COC(=O)C(C)Sc1nc2c(c(=O)n(C)c(=O)n2C)n1Cc1cccc(C)c1` (stereo unspecified), the inhibition was -3.92% (inactive).
The figure for `COc1cc2c(cc1OC)C(/C=C/c1ccco1)=NCC2` is 1.51% (inactive).
The value for `CCn1c2ccccc2c2cc(NC(=O)CNC)ccc21` was -0.79% (inactive); that for `COc1ccc(OC)c(Nc2nc(-c3ccc(O)c(O)c3)cs2)c1` was 35.7% (active).
`NS(=O)(=O)c1ccc(NC(=O)COC(=O)c2ccc(Cl)nc2)cc1`: the inhibition is 0.7% (inactive).
The figure for `Cn1c(SCC(=O)Nc2ccc(Cl)cc2)nc(O)cc1=O` is -1.33% (inactive); for `Cc1c(Cl)c([N+](=O)[O-])nn1CCCC(=O)NC(C)c1ccccc1` (stereo unspecified) it is 0.46% (inactive).
On to `CC(C)NC(=S)N1CCN(S(C)(=O)=O)CC1`, for which the inhibition was -5.62% (inactive).
As to `Cc1nn(-c2ccccc2)c(NC(=O)c2cccs2)c(-c2ccc(Cl)cc2)c1=O`, the inhibition was -2.34% (inactive).
The value for `O=[N+]([O-])C(=c1ccc2c(c1)N1C3=C(CCCC3)CC3CCCCC31N=2)[N+](=O)[O-]` (stereo unspecified) was -3.46% (inactive); that for `O=C(/C=C/c1ccc(OCc2c(F)cccc2Cl)cc1)N1CCOCC1` was 64.4% (active).
The figure for `Cc1c(CCC(=O)O)c(=O)oc2cc3occ(-c4ccccc4)c3cc12` is 2.82% (inactive); for `Cc1ccc(C2CC(=O)NC(SCC(=O)OCc3ccccc3)=C2C#N)o1` (stereo unspecified) it is 1.77% (inactive).
Regarding `COc1ccccc1CNC(=O)CNC(=O)c1cn(-c2ccccc2OC)c(=O)c2ccccc12`, the inhibition was -3.01% (inactive).
On to `Cc1onc(-c2ccc(Cl)cc2)c1-c1ccnn1S(=O)(=O)c1ccc(Cl)cc1`, for which the inhibition was -1.9% (inactive).
The figure for `Cc1cc2oc(C(=O)Nc3c(C)n(C)n(-c4ccccc4)c3=O)c(C)c2cc1Cl` is -1.25% (inactive); for `CCC1CCCCN1CCCNC(=O)c1cc2c(Cl)nc3ccccc3c2s1` (stereo unspecified) it is 58.8% (active).
The figure for `C/C(=N\NC(=O)COc1c(C)cccc1C)c1cccs1` is 1.35% (inactive).
Turning to `S=c1[nH]c2ccccc2c2ccccc12`, the inhibition is -1.73% (inactive).
As for `NNC(=O)c1oc2nc(-c3ccccc3)cc(-c3ccco3)c2c1N`, the inhibition is -4.49% (inactive).
On to `CCOC(=O)N1CCN(C(=O)C2CCN(Cc3ccc(OC)cc3OC)CC2)CC1`, for which the inhibition was -0.59% (inactive).
The figure for `O=C(c1ccc(OC2CCN(Cc3ccccn3)CC2)cc1)N1CCCCCC1` is -0.65% (inactive); for `O=C(NC(Nc1nc2ccc([N+](=O)[O-])cc2s1)(C(F)(F)F)C(F)(F)F)c1ccccc1` it is 70.1% (active); for `COc1cc(OC)cc(C(=O)N[C@H](C(=O)OCC(=O)NC(C)c2ccccc2)C(C)C)c1` (stereo partly specified) it is -0.99% (inactive).
The figure for `O=C(Cn1nc(CNc2ccc(Cl)cc2)[n+]2c1CCCCC2)c1ccc(Cl)cc1` is 1.65% (inactive).
Consider `COc1ccc(NC(=S)Nc2ccccc2Cl)cn1`, for which the inhibition is 4% (inactive).
